Source: PubChem BioAssay
S2 tox = reduces viability in counter-screen for ATXN expression inhibitors; S2 cells (HEK-293 line with an ATXN2-luciferase reporter) viability, CellTiter-Fluor protease fluorescence, 24 h; Potency, µM (series often up to 56.7 µM), hits mostly cytotoxic; actives 0.49% (n = 400,000); note: nearly all actives have a fitted effect of over 40% in size
Giardia kill = kills Giardia lamblia | Giardia lamblia trophozoite viability | activity change, % at 7.66 µM, hits read low | actives 0.15% (n = 340,000); in the data active = activity change below about -80%; inconclusive = between about -30% and that limit;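 note: parasites exposed to compound for two days anaerobically before the ATP read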
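Trophozoites 100 cells/well + cpd; 48 hrs, 37 deg C, anaerobic. ATPLite 1-Step added, 15-30 min RT, luminescence read (ATP-based viability).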
HepG2 tox = counter-screen for TGF-b inhibitors: cytotoxicity in HepG2 cells; Potency, µM (top dose mostly 46.1 µM), hits mostly cytotoxic; HepG2 CAGA-GFP viability, ATP luminescence, 18 h; AID 588856; actives 0.76% (n = 410,000)
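CellTiter-Glo luminescence gave cytotoxicity after 18 hours at 37 degrees C. The cells were HepG2 CAGA-GFP in 1% FBS DMEM, stimulated with 500 pg/mL TGF-beta after compound addition. %Activity was normalised to no-cell wells (complete cell-killing) and DMSO (no toxicity), and curves were fitted and classified.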
uPA surface inh = blocks generation of uPA at the cell surface | cell surface uPA generation assay, qHTS | Potency, µM (highest dose often 38.3 µM), hits mostly inhibitors | actives 0.31% (n = 330,000) | AID 540303; active = well fitted inhibition curve with a large enough effect; inconclusive = small, poorly fitted or top-dose-only effect; inactive = no such curve, though single readings can be large or run the other way; tested in mouse RAW 264.7 cells; note: nearly all actives have a fitted effect of over 55% in size
TGFb inhibitor = inhibitors of TGF-b signaling. AID 588855. Potency, µM (highest dose often 46.1 µM), actives largely listed as inhibitors. actives 1.2% (n = 410,000). HepG2 CAGA-GFP TGF-b/SMAD3 reporter, GFP fluorescence, 18 h; TGF-beta stimulated, 500 pg/mL final; note: nearly all actives have a fitted effect of over 65% in size
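GFP signal (ex488/em500-530) from TGF-beta-stimulated HEPG2 CAGA-GFP cells, 500 pg/mL final, 18 h at 37 degrees C in DMEM plus 1% FBS, normalized to unstimulated and DMSO-stimulated controls.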
ATXN2 expr inh = ATXN2 expression inhibition; HEK-293 ATXN2-luciferase reporter, luminescence, 24 h; Potency, µM (top dose mostly 57 µM), usual class: inhibitors; actives 0.72% (n = 360,000); AID 1745845; note: nearly all actives have a fitted effect of over 55% in size
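qHTS (up to 57 uM final) was run with 24 h compound exposure of reporter cells at 37 °C. Each well was multiplexed: SteadyGlo luminescence measured ATXN2-luciferase expression after a fluorogenic Gly-Phe-AFC viability readout (25 uM final).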
Hits are given with their value; - = inactive; ? = inconclusive; . = no result shown. Rows were chosen to be rich in hits. Some 2.6% of all compounds tested hit in one or more screens of this group. Unless noted, calls come from the whole dose curve; as a rule, active = well fitted curve in the direction sought with a large enough effect; inconclusive = small, poorly fitted or top-dose-only effect, or another doubt; inactive = no such curve, though single readings can be large; an effect the other way counts as inactive or inconclusive.

SMILES	S2 tox	Giardia kill	HepG2 tox	uPA surface inh	TGFb inhibitor	ATXN2 expr inh
CC(C)[C@H]1C(=O)O[C@H](C(C)C)C(=O)N(C)[C@@H](C(C)C)C(=O)O[C@H](C(C)C)C(=O)N(C)[C@@H](C(C)C)C(=O)O[C@H](C(C)C)C(=O)N1C	10µM	-	-	?	5.6µM	7.9µM
OC1CCC(Nc2ccn3nc(-c4cccc(OCc5ccccc5)c4)cc3n2)CC1 (stereo not given)	?	.	-	.	-	-
CCCCOC(=O)c1ccccc1N	-	-	-	-	-	-
COC(=O)C1=C(c2ccc3ccccc3c2)C[C@@H]2CC[C@H]1N2C(=O)NCc1ccc(C(F)(F)F)cc1	-	-	-	11µM	?	?
COc1ccc(OC)c(C[C@H](C)N)c1	-	.	.	.	.	.
C=CCC[C@@H](Cc1ccc(F)cc1)C(=O)OC[C@@H](Cc1c[nH]c2ccccc12)NC(=O)[C@H](CC=C)CC(=O)N(CCO)Cc1ccccc1	.	-	-	?	?	?
CC(=O)NC1CCSC1=O (stereo not given)	-	.	.	.	.	-
O=C(NN=Cc1ccc(N(CCCl)CCCl)cc1)c1cc(=O)[nH]c(=O)[nH]1	-	-	-	-	-	?
CCn1nc(-c2cccs2)nc2c(=O)n(C)c(=O)nc1-2	-	-	0.35µM	-	?	-
O=C1NCc2c1c1c3ccccc3[nH]c1c1[nH]c3ccccc3c21	.	-	13µM	.	?	.
CCOC(=O)[C@]12Cc3cc(C)ccc3[C@H]1N(CCC(=O)OC)C(=O)c1cc(OC)ccc12	15.8µM	.	.	.	.	22.4µM
CCC1C/C(=C\c2cc(OC)c(OC)cc2OC)C(=O)/C(=C/c2cc(OC)c(OC)cc2OC)C1 (stereo not given)	?	-	8.9µM	?	?	?
CCOC(=O)Cn1cc([N+](=O)[O-])nc1[N+](=O)[O-]	-	-	11µM	-	?	-
CCOC(=O)[C@]12Cc3cc(C)ccc3[C@H]1N(C1CCCCC1)C(=O)c1cc(OC)ccc12	4.47µM	.	.	.	.	5.01µM
COc1cc([C@@H]2c3cc4c(cc3[C@H](O)[C@H]3COC(=O)[C@@H]23)OCO4)cc(OC)c1OC	.	-	-	.	-	?
Cc1cc(C)n(-c2ccc(NN=C(C#N)C#N)cc2)n1	?	-	-	?	?	.
On1ccccc1=S	0.32µM	-	1µM	-	0.28µM	0.28µM
CN1CCN(c2ccc(CNS(=O)(=O)Cc3cccc(C(F)(F)F)c3)cc2)CC1	-	-	-	?	?	.
COc1cc(C(=O)NCCSc2c(-c3ccccc3)[nH]c3ccccc23)cc(OC)c1OC	?	.	-	.	?	?
O=c1[nH]c(=S)[nH]c(O)c1/C=C1/C=c2ccccc2=N1	-	-	-	-	13µM	-
C[N+](C)(C)CC1CCCC(C[N+](C)(C)C)C1=O (stereo not given)	?	-	-	-	12.6µM	?
COc1cc(C(=O)N/N=C/c2ccc(OC(=O)N3CCOCC3)cc2)cc(OC)c1OC	-	-	-	?	-	.
Cc1ccc(S(=O)(=O)Nc2ccccc2N(C)S(=O)(=O)c2ccc(C)cc2)cc1	-	-	-	?	?	-
CCOc1ccc(N(C(C)C(=O)Nc2cc(Cl)ccc2OC)S(C)(=O)=O)cc1 (stereo not given)	?	.	-	.	?	-
O=C1N[C@H](Cc2ccccc2)COC(=O)[C@@H](Cc2ccc(F)cc2)C/C=C\C[C@H]1CC(=O)N(CCO)Cc1ccccc1	?	-	-	?	?	?
SMILES	S2 tox	Giardia kill	HepG2 tox	uPA surface inh	TGFb inhibitor	ATXN2 expr inh
C[C@H]1CNC(=O)c2c(C(=O)N3CCN(C(=O)OC(C)(C)C)CC3)ncn21	?	.	-	.	-	?
Cc1ccc(/C=C2\C(=O)NC(=S)N(c3ccccc3F)C2=O)s1	?	-	-	-	?	32µM
O=C1NC[C@H](CCCCN2C[C@H](Cc3ccccc3)N(CCC3CCCCC3)C(=O)C2=O)N(CCC2CCCCC2)C1=O	?	.	.	.	.	-
COP(=O)(/C=C/c1ccccc1)C(O)c1ccc(F)cc1 (stereo not given)	-	-	-	-	-	-
COc1ccc(/C=N/Nc2cc(N3CCCC3)nc(N3CCCC3)n2)cc1	28.2µM	-	-	-	?	14.1µM
Cc1oc(-c2ccc(Cl)cc2)nc1CN1C(=O)CN=C(c2ccccc2)c2ccccc21	?	.	-	.	20µM	?
O=C1NCN(c2ccccc2)C12CCN(C(c1ccccc1OC(F)(F)F)c1nnnn1C1CCCCC1)CC2 (stereo not given)	?	.	-	.	?	-
O=C1NC[C@H](c2ccccc2)OC(=O)[C@H](Cc2ccc(F)cc2)C/C=C\C[C@H]1CC(=O)N(CCO)Cc1ccccc1	?	-	-	-	?	31.6µM
CN(C)CCc1c[nH]c2cccc(O)c12	-	.	.	.	.	?
CC(=O)OC1CC[C@]2(C#N)[C@H]3CC[C@]4(C)[C@H](C5C=CC(=O)O5)CCC4(O)C3CCC2(O)C1 (stereo not given in full)	?	-	10µM	-	-	.
CCOc1ccc(-n2c(-c3cccs3)nc3ccccc3c2=O)cc1	-	?	-	-	-	?
NC(Cc1ccc(F)cc1)c1csc(Nc2ccccn2)n1 (stereo not given)	-	.	25.1µM	.	?	?
Cc1ccccc1OCCC(=O)Nc1ccc(S(=O)(=O)N(C)C2CCN(C)CC2)cc1	-	-	-	?	-	-
CCn1nc(/C=C/c2ccccc2)nc2c(=O)n(C)c(=O)nc1-2	.	-94	0.89µM	-	0.4µM	?
Cn1c(=O)oc2cc(S(=O)(=O)N3CCCc4ccccc43)ccc21	-	-	-	2.24µM	-	-
CCC(c1nnnn1-c1ccc(OC)cc1)N1CCC(n2c(=O)[nH]c3ccccc32)CC1 (stereo not given)	-	.	-	.	-	-
NC(Cc1ccc(Cl)cc1)c1csc(Nc2ccccn2)n1 (stereo not given)	?	.	-	.	?	22.4µM
C[C@]12Cc3cn[nH]c3C[C@@H]1CC[C@@H]1[C@@H]2CC[C@@]2(C)[C@H]1CC[C@]2(C)O	-	.	.	.	.	-
CNC(C)Cc1ccc2c(c1)OCO2 (stereo not given)	-	.	.	.	.	-
C[C@@H]1O[C@@H](O[C@@H]2C=C3CCC4C(CC[C@]5(C)[C@@H](c6ccc(=O)oc6)CC[C@]45O)[C@@]3(C)CC2)[C@H](O)[C@H](O)[C@H]1O (stereo not given in full)	?	-	-	-	-	-
COc1ccc(C2C=C(c3ccccc3)Nc3nc(NC(=O)/C=C/c4ccccc4Cl)nn32)cc1 (stereo not given)	-	.	-	.	?	?
Cc1cccc(C(=O)Nc2nnc(SCC(=O)NCc3ccco3)s2)c1	-	-	-	-	?	-
O=C1NC(=S)NC(=O)C1=Cc1cccn1-c1ccc(O)cc1	19µM	-	-	?	?	24µM
COC(=O)C1=C(c2ccc(OCc3ccccc3)cc2)C[C@@H]2CC[C@H]1N2C(=O)NC1CCN(Cc2ccccc2)CC1	11µM	-	-	?	?	13µM
Nc1c(C(=O)Nc2ccc3c(c2)OCCO3)nnn1CCc1ccccc1	-	-	-	7.94µM	?	-
